In general, AC50 refers to the midpoint of the concentration-response curve, whichever way the signal moves.

Outcome and AC50 data for 7 molecules are collected here from PubChem BioAssay (EPA / NIEHS).

The structures appear in SMILES notation. Active and inactive are the calls of the source. How the source made its calls: active means hit-call score of the fitted dose curve at least 0.9, where 1 is the maximum; inactive means score below 0.9.

Holding throughout (details): mRNA level, 48 h; actives raise or lower the signal
Read-out in assay [1]: Interleukin 6 Receptor (IL6R), IL6R (gene 3570)
As to the kind of experiment: LTEA_HepaRG_IL6R: Life Technologies and Expression Analysis (LTEA) Assay for Interleukin 6 Receptor (IL6R) using HepaRG (AID 2283510). An outline of the steps: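 HepaRG, 48 h exposure, 8-pt half-log series, top 100 uM, 0.5% DMSO vehicle, duplicates. Read-out: TaqMan qRT-PCR of IL6R transcript, housekeeping-gene normalized. Gain or loss fitted relative to DMSO baseline.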

Read-out in assay [2]: Potassium channel subfamily K member 1 (KCNK1), KCNK1 (gene 3775)
As to the kind of experiment: LTEA_HepaRG_KCNK1: Life Technologies and Expression Analysis (LTEA) Assay for Potassium channel subfamily K member 1 (KCNK1) using HepaRG (AID 2283511). The method, boiled down: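 HepaRG, 48 h exposure, 8-pt half-log series top 100 uM, 0.5% DMSO vehicle, duplicates. Readout: KCNK1 transcript by qRT-PCR (Fluidigm array), housekeeping-normalized; bidirectional curve fit relative to DMSO baseline.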

Read-out in assay [3]: Keratin 19 (KRT19), KRT19 (gene 3880)
As to the kind of experiment: LTEA_HepaRG_KRT19: Life Technologies and Expression Analysis (LTEA) Assay for Keratin 19 (KRT19) using HepaRG (AID 2283512). An outline of the steps:
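KRT19 transcript levels, measured by Fluidigm qRT-PCR against three housekeeping genes, are fitted for gain or loss of signal relative to DMSO. Human HepaRG cells receive test chemicals (top 100 uM, half-log steps, 0.5% DMSO) for 48 hours.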

Read-out in assay [4]: JUN Transcription Factor, JUN (gene 3725)
As to the kind of experiment: LTEA_HepaRG_JUN: Life Technologies and Expression Analysis (LTEA) Assay for JUN Transcription Factor using HepaRG (AID 2283513). An outline of the steps:
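HepaRG, 48 h exposure, 8-pt half-log series top 100 uM, 0.5% DMSO, duplicate. JUN mRNA by qRT-PCR (Fluidigm), housekeeping-normalized (ACTB/GAPDH/POLR2A); bidirectional curve fit vs DMSO baseline.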

Read-out in assay [5]: Lipase C (LIPC), LIPC (gene 3990)
As to the kind of experiment: LTEA_HepaRG_LIPC: Life Technologies and Expression Analysis (LTEA) Assay for Lipase C (LIPC) using HepaRG (AID 2283514). The method, boiled down:
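HepaRG, 48 h exposure, 8-pt half-log series from 100 uM in 0.5% DMSO, duplicates. Readout: LIPC mRNA by Fluidigm qRT-PCR, housekeeping-normalized (ACTB/GAPDH/POLR2A). Gain or loss fitted bidirectionally against DMSO baseline.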

Read-out in assay [6]: Lipoprotein lipase (LPL), LPL (gene 4023)
Briefly: LTEA_HepaRG_LPL: Life Technologies and Expression Analysis (LTEA) Assay for Lipoprotein lipase (LPL) using HepaRG (AID 2283515). An outline of the steps: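 HepaRG, 48 h exposure, 8-pt half-log dilutions from 100 uM, 0.5% DMSO vehicle, duplicates; qRT-PCR (Fluidigm array) of LPL mRNA vs housekeeping genes; bidirectional curve fit relative to DMSO baseline.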

Read-out in assay [7]: MicroRNA 122 (MIR122), gene 406906
Briefly: LTEA_HepaRG_MIR122: Life Technologies and Expression Analysis (LTEA) Assay for MicroRNA 122 (MIR122) using HepaRG (AID 2283516). Further: the transcript read is the microRNA miR-122. The method, boiled down: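 qRT-PCR read-out (TaqMan, Fluidigm array), normalized to three housekeeping genes; HepaRG cells dosed 48 h at 8 concentrations up to 100 uM in 0.5% DMSO, duplicate; gain or loss fitted against DMSO baseline.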

Read-out in assay [8]: matrix metalloproteinase-10 (MMP10), MMP10 (gene 4319)
Briefly: LTEA_HepaRG_MMP10: Life Technologies and Expression Analysis (LTEA) Assay for matrix metalloproteinase-10 (MMP10) using HepaRG (AID 2283517). The method, boiled down:
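Transcript levels come from Fluidigm qRT-PCR normalized to three housekeeping genes, with curves fitted bidirectionally against 0.5% DMSO. Human HepaRG cells were dosed for 48 hours at concentrations up to 100 uM.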

Read-out in assay [9]: matrix metalloproteinase-3 (MMP3), MMP3 (gene 4314)
Briefly: LTEA_HepaRG_MMP3: Life Technologies and Expression Analysis (LTEA) Assay for matrix metalloproteinase-3 (MMP3) using HepaRG (AID 2283519). The method, boiled down:
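qRT-PCR read-out of MMP3 mRNA (normalised to three housekeeping genes) in HepaRG liver cells after 48 h chemical exposure; 8-point half-log series, top 100 uM, 0.5% DMSO vehicle. Bidirectional curve fitting against DMSO baseline.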

Read-out in assay [10]: Paternally Expressed 10 (PEG10), PEG10 (gene 23089)
As to the kind of experiment: LTEA_HepaRG_PEG10: Life Technologies and Expression Analysis (LTEA) Assay for Paternally Expressed 10 (PEG10) using HepaRG (AID 2283520). An outline of the steps:
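qRT-PCR read-out: PEG10 mRNA normalised to three housekeeping genes, fitted bidirectionally against 0.5% DMSO vehicle. HepaRG cells received test chemicals for 48 h in serum-free induction medium, 8 points, top 100 uM, half-log steps.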

Read-out in assay [11]: Nuclear factor NF-kappa-B p105 subunit (Homo sapiens) (UniProt P19838)
Briefly: LTEA_HepaRG_NFKB1: Life Technologies and Expression Analysis (LTEA) Assay for Nuclear Factor Kappa B Subunit 1 (NFKB1) using HepaRG (AID 2283521).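 Further: differentiated human HepaRG liver cells in serum-free induction medium; TaqMan qRT-PCR transcript normalised to ACTB GAPDH and POLR2A housekeeping genes.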 An outline of the steps: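 HepaRG, 48 h exposure; 8-pt half-log series from 100 uM in 0.5% DMSO; duplicates. Readout: NFKB1 mRNA by qRT-PCR (Fluidigm arrays), housekeeping-normalized. Gain/loss fit vs DMSO baseline.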

Read-out in assay [12]: Protein phosphatase 2A (PPP2R4), PTPA (gene 5524)
Briefly: LTEA_HepaRG_PPP2R4: Life Technologies and Expression Analysis (LTEA) Assay for Protein phosphatase 2A (PPP2R4) using HepaRG (AID 2283522). An outline of the steps: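 HepaRG, 48 h exposure, 8-pt half-log series from 100 uM, 0.5% DMSO vehicle, duplicates. Readout: PPP2R4 mRNA, Fluidigm qRT-PCR, housekeeping-normalized. Bidirectional curve fit vs DMSO baseline.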

Read-out in assay [13]: Phosphatase and tensin (PTEN), PTEN (gene 5728)
As to the kind of experiment: LTEA_HepaRG_PTEN: Life Technologies and Expression Analysis (LTEA) Assay for Phosphatase and tensin (PTEN) using HepaRG (AID 2283523). An outline of the steps:
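HepaRG, 48 h exposure, 8-pt half-log series from 100 uM top, 0.5% DMSO vehicle, duplicates. Readout: Fluidigm qRT-PCR of PTEN transcript; housekeeping normalization (ACTB, GAPDH, POLR2A). Gain or loss fitted relative to DMSO baseline.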

Read-out in assay [14]: solute carrier (SLC22A1), SLC22A1 (gene 6580)
As to the kind of experiment: LTEA_HepaRG_SLC22A1: Life Technologies and Expression Analysis (LTEA) Assay for solute carrier (SLC22A1) using HepaRG (AID 2283524).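 On AC50: differentiated human HepaRG liver cells in serum-free induction medium.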 An outline of the steps:
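qRT-PCR readout (TaqMan, Fluidigm arrays) of SLC22A1 transcript, normalized to three housekeeping genes; bidirectional curve fit relative to 0.5% DMSO vehicle. Differentiated human HepaRG cells, 48 h chemical exposure, top concentration 100 uM, half-log steps, eight points.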

Read-out in assay [15]: Pyruvate Dehydrogenase Kinase 4 (PDK4), PDK4 (gene 5166)
Briefly: LTEA_HepaRG_PDK4: Life Technologies and Expression Analysis (LTEA) Assay for Pyruvate Dehydrogenase Kinase 4 (PDK4) using HepaRG (AID 2283525). An outline of the steps:
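HepaRG (human liver line), 48 h chemical exposure, 8-pt half-log CRC top 100 uM, 0.5% DMSO vehicle, duplicates. Readout: TaqMan qRT-PCR of PDK4 mRNA, housekeeping-normalized; gain/loss fit relative to DMSO baseline.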

Read-out in assay [16]: NAD(P)H dehydrogenase [quinone] 1 (NQO1), NQO1 (gene 1728)
As to the kind of experiment: LTEA_HepaRG_NQO1: Life Technologies and Expression Analysis (LTEA) Assay for NAD(P)H dehydrogenase [quinone] 1 (NQO1) using HepaRG (AID 2283526). An outline of the steps:
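qRT-PCR read-out (Fluidigm TaqMan), normalized to three housekeeping genes, after 48 h chemical exposure of HepaRG cells. Concentrations: eight points, top 100 uM, half-log steps, 0.5% DMSO vehicle. Gain or loss of signal fitted relative to DMSO.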

Read-out in assay [17]: Nuclear factor erythroid 2-related factor 2 (Homo sapiens) (UniProt Q16236)
Briefly: LTEA_HepaRG_NFE2L2: Life Technologies and Expression Analysis (LTEA) Assay for Nuclear factor erythroid 2-related factor 2 (NFE2L2) Transcription Factor using HepaRG (AID 2283527).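 Further: TaqMan qRT-PCR transcript level normalised to ACTB GAPDH and POLR2A housekeeping genes.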 The method, boiled down:
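HepaRG, 48 h dosing, 8-pt half-log series from 100 uM in 0.5% DMSO, duplicates. Read-out: NFE2L2 mRNA by qRT-PCR (ACTB/GAPDH/POLR2A normalization). Bidirectional curve fit vs DMSO baseline.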

Read-out in assay [18]: succinate dehydrogenase complex iron sulfur subunit B (SDHB), SDHB (gene 6390)
As to the kind of experiment: LTEA_HepaRG_SDHB: Life Technologies and Expression Analysis (LTEA) Assay for succinate dehydrogenase complex iron sulfur subunit B (SDHB) using HepaRG (AID 2283528). An outline of the steps:
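Readout is SDHB transcript level by qRT-PCR, normalised to three housekeeping genes and fitted bidirectionally against 0.5% DMSO vehicle. Human HepaRG cells were treated for 48 h at up to 100 uM.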

Read-out in assay [19]: Signal transducer and activator of transcription 3 (Homo sapiens) (UniProt P40763)
As to the kind of experiment: LTEA_HepaRG_STAT3: Life Technologies and Expression Analysis (LTEA) Assay for Signal transducer and activator of transcription (STAT3) using HepaRG (AID 2283529). The method, boiled down:
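HepaRG, 48 h exposure, 8-pt half-log series (top 100 uM), 0.5% DMSO vehicle, duplicates. Readout: STAT3 transcript by Fluidigm qRT-PCR, housekeeping-normalized; bidirectional fit vs DMSO baseline.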

Read-out in a further assay: MYC, MYC (gene 4609)
Briefly: LTEA_HepaRG_MYC: Life Technologies and Expression Analysis (LTEA) Assay for MYC using HepaRG (AID 2283518). The method, boiled down: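 HepaRG, ~100,000 cells/well, collagen I; 48 h plating; serum-free induction medium; 48 h dosing, duplicate, 100 uM top, half-log, 0.5% DMSO; total RNA → qRT-PCR MYC; gain/loss fit vs DMSO.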

Sequence of Nuclear factor erythroid 2-related factor 2 (Homo sapiens) (Q16236 whole entry, looked up): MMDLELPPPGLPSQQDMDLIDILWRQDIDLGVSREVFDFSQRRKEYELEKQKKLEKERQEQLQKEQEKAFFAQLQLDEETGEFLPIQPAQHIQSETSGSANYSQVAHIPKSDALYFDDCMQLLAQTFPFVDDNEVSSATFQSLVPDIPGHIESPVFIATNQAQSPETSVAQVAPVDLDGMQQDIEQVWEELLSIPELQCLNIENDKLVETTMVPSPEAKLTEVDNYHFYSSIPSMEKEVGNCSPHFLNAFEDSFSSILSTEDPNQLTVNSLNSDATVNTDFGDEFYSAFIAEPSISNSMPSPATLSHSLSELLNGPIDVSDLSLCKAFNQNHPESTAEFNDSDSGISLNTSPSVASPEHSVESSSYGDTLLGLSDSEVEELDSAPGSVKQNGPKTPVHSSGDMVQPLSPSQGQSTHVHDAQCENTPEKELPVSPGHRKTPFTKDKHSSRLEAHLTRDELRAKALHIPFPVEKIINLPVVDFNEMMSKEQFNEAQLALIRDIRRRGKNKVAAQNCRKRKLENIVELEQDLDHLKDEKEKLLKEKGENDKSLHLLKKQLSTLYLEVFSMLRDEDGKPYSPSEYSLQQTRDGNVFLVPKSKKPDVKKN
Sequence of Signal transducer and activator of transcription 3 (Homo sapiens) (P40763 whole entry, looked up): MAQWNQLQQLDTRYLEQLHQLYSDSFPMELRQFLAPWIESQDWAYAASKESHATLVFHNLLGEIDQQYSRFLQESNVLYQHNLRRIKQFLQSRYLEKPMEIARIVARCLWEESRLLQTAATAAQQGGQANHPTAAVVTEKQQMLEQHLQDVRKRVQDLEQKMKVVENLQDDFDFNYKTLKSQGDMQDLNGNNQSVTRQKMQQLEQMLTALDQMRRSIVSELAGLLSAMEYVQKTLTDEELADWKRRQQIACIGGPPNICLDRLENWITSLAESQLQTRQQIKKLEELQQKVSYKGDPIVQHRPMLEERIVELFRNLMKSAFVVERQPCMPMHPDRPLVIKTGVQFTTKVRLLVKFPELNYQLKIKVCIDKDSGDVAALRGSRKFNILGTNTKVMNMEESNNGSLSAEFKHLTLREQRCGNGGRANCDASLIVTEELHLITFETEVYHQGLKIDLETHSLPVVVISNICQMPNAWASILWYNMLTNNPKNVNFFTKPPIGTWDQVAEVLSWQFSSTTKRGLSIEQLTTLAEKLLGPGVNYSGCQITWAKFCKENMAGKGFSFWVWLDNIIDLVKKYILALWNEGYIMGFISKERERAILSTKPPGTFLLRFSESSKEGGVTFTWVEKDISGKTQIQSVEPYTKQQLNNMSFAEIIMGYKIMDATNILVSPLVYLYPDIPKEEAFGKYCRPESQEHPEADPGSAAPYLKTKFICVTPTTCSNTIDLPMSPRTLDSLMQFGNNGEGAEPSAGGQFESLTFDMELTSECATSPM
Sequence of Nuclear factor NF-kappa-B p105 subunit (Homo sapiens) (P19838 whole entry, looked up): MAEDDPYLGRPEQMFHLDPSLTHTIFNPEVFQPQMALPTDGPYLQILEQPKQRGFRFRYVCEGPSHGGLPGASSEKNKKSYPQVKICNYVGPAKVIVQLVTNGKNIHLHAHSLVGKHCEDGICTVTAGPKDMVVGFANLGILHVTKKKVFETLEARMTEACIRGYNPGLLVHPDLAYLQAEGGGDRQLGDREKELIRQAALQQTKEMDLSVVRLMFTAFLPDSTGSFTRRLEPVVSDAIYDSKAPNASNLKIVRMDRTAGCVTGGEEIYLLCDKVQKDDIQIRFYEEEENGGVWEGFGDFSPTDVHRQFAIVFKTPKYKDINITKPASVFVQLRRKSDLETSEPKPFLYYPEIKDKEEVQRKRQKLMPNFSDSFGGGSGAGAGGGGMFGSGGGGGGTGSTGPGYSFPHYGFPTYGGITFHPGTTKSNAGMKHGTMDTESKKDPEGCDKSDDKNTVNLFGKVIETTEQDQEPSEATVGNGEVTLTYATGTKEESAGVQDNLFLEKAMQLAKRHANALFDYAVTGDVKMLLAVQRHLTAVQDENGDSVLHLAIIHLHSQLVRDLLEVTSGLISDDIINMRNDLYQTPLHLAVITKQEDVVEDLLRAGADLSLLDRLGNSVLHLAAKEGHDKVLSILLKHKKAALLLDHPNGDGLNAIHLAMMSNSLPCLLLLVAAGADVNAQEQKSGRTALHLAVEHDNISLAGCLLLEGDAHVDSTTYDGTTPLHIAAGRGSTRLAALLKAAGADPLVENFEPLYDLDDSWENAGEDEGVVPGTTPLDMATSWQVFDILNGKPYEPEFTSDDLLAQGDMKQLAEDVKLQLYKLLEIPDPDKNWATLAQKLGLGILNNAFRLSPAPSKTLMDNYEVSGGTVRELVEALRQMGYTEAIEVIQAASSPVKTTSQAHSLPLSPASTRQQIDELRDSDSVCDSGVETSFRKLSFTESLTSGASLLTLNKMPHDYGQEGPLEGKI

Consider `CC(C)N1C(=O)c2ccccc2NS1(=O)=O`, for which the call in [1], in [2], in assay [3], in assay [4], in assay [5] and in assay [6] was inactive. In addition, the call in assay [7], in [8], in [9], in assay [10], in assay [11] and in [12] was inactive. Moreover, the outcome in assay [13], in [14], in assay [15], in assay [16], in assay [17] and in assay [18] was inactive. Moreover, in assay [19], the molecule was classed as inactive.
For `N#Cc1c(Cl)cccc1Cl`, the outcome in [2], in assay [3], in assay [4], in assay [5], in [6] and in assay [7] was inactive. Also, the outcome in assay [8], in assay [9], in assay [10], in [11], in assay [12] and in [13] was inactive. Also, the outcome in assay [14], in [15], in assay [16], in assay [17], in [18] and in assay [19] was inactive.
On to `CC(C)=CC1C(C(=O)OCc2coc(Cc3ccccc3)c2)C1(C)C` (centres undefined), for which the outcome in assay [2], in [3], in assay [4], in assay [5], in assay [6] and in [7] was inactive. For the same molecule, the outcome in assay [8] was “inactive”; with MYC, MYC (gene 4609) it was “inactive”; in [9], “inactive”; in [10], “inactive”; in assay [11], “inactive”; in assay [12], “inactive”. Also, the outcome in assay [13], in assay [16], in assay [17], in assay [18] and in assay [19] was inactive. Also, the AC50 in assay [15] was 50 µM (active).
In the case of `COc1ccc(-c2ccccc2)cc1NNC(=O)OC(C)C`, the outcome in assay [2], in assay [3], in [4], in assay [5], in assay [6] and in assay [7] was inactive. Further, the outcome in [8] was “inactive”; with MYC, MYC (gene 4609) it was “inactive”; in [9], “inactive”; in assay [10] it was “inactive”; in [11], “inactive”; in [12], “inactive”. In addition, the result in [13], in assay [15], in assay [16], in [17], in assay [18] and in [19] was inactive.
For `Cc1cnc(C2=NC(C)(C(C)C)C(=O)N2)c(C(=O)O)c1` (centres undefined), the molecule was called inactive in assay [2], in assay [3], in assay [4], in assay [5], in assay [6] and in assay [7]. In addition, the result in assay [8], in [9], in [10], in [12], in assay [13] and in [15] was inactive. For the same molecule, the call in assay [16], in [17], in assay [18] and in [19] was inactive.
In the case of `CSC(=O)c1c(C(F)F)nc(C(F)(F)F)c(C(=O)SC)c1CC(C)C`, the outcome in [2], in assay [3], in assay [4], in assay [6], in assay [8] and in assay [9] was inactive. In addition, the call in [10], in assay [12], in [13], in [16], in assay [17] and in [18] was inactive. Besides, the AC50 was 91.9 µM (active) in assay [5]; 49.8 µM (active) in assay [7]; 90 µM (active) in assay [14]; 33.8 µM (active) in assay [15]; 49.8 µM (active) in [19].
As for `CS(=O)(=O)c1ccc(C(=O)C2C(=O)CCCC2=O)c([N+](=O)[O-])c1`, the call in assay [2], in [3], in assay [4], in assay [5], in assay [6] and in assay [7] was inactive. Moreover, the call in assay [8], in assay [9], in [10], in assay [11], in [12] and in assay [13] was inactive. The result in [14], in assay [15], in assay [16], in [17], in [18] and in assay [19] was inactive.
